The sample as a whole holds a higher share of hits than the screen did.
Pf Dd2 inh: inhibitors of Plasmodium falciparum Dd2 growth. P. falciparum Dd2 growth, SYBR Green, 72 h. Potency, µM (highest dose often 28.9 µM), for inactives: at the highest dose activity, negative = inhibition, hits mostly inhibitors. 4.3% of 120,000 active. AID 1347417; active = well fitted inhibition curve with a large enough effect;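 note: plate controls were DMSO vehicle for no effect and reference drug for full effect; nearly all actives have a fitted effect of over 65% in size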
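Readout: SYBR Green fluorescence, 485 nm excitation, 535 nm emission, after ~16 h lysis at 37C. Before that, Dd2-infected red cells (2.5% hematocrit) grew 72 h with compound, 29 uM top final concentration.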
Starred values were filed as active, the others as inactive; i = inactive; [ ] = remark or other dose. Potency is the fitted concentration of half-maximal effect.

SMILES	Pf Dd2 inh
CN(C)C(=O)c1ccc(-c2ncc3c(n2)OCCN(Cc2ccccc2)C3=O)cc1	2.2µM*
COC(=O)C1=CN(CC(=O)NCc2ccccc2)S(=O)(=O)N=C1C	i
COc1ccc(CN2CCc3nc(N4CCOCC4)[nH]c(=O)c3CC2)cc1Br	10%[5.79 µM]
COc1ccc(-c2nc3c(c(-c4ccccc4)n2)CN(C(C)=O)CC3)cc1	i
Cc1ccccc1C(=O)N1CCc2nc(C3CC3)nc(-c3ccc(O)cc3)c2CC1	8.9µM*
CN(C1CCc2nn(CC3CC3)c(=O)n2CC1)S(C)(=O)=O (stereo not drawn)	-15%
COc1ccc(C(=O)N2CC[C@H]3CC(=O)N(c4ccccc4)CC[C@H]3C2)cc1	-10%[44.1 µM]
Cc1cc2nc3n(c(=O)c2n1CC(=O)NCc1ccccc1Cl)CCCCC3	-3%
Cc1ncncc1C(=O)N1CCOC(CC(c2ccccc2)c2ccccc2)C1 (stereo not drawn)	-17%
COc1ccccc1CN1CCC(CNC(=O)c2cnn(-c3ccc(Cl)cc3)c2C2CCN(C(=O)OC(C)(C)C)CC2)CC1	1.3µM*
COc1ccc2[nH]c(C(=O)N3CCCN(S(=O)(=O)c4ccccc4)CCC(=O)NCC3)cc2c1	13µM*
CCc1ncc(C(=O)N2CCC(c3cc(Cc4ccccc4)[nH]n3)CC2)cn1	1%
COc1ccc(C(=O)Nc2cc(NC(=O)c3ccco3)ccc2OC)cc1Cl	24%
Cc1ccc(-c2nc3ccccc3[nH]2)cc1NC(=O)COc1cccc(C)c1C	7.1µM*
COCCn1nnnc1C1CC2(CCOCC2)C(=O)N1CCc1ccc(Cl)cc1 (stereo not drawn)	-6%
CC(C)N1CCN(C2CCN(c3ccc4c(c3)CCC4)CC2)CC1CCO (stereo not drawn)	-19%
COc1ccc(-n2nc(C(=O)NCc3ccc(F)cc3)c3c4ccccc4n(C)c3c2=O)cc1	2%
COc1cccc(CN(C)C(C)c2cccs2)c1 (stereo not drawn)	i
C#CCSc1nc(-c2ccccc2)cc(-c2ccccc2)c1C#N	6%[0.594 µM]
O=C(c1ccc2ccccc2n1)N1CCN(C(=O)c2nnn3c2COC(c2ccccc2)C3)CC1 (stereo not drawn)	6.3µM*
Cc1ccccc1C(=O)N1CC2(Cc3ccccc3N([S+](C)(=O)[O-])C2)C1	-17%
O=C(NC1CCCCC1)N1CCCC1c1nc(CCOCC2CCCC2)no1 (stereo not drawn)	i
O=C(N1CCCC1)N1CCN(C2CNC2)C(=O)C1	-3%[44.1 µM]
Cc1cccnc1CN1C[C@@H](F)[C@@H](OCc2nc3ccc(F)cc3[nH]2)C1	i
O=C(NCCCN1CCN(c2ccccc2F)CC1)c1cc2c(Cl)nc3ccccc3c2s1	2.8µM*
SMILES	Pf Dd2 inh
CCCN1C(=O)CCc2cc(NC(=O)c3ccc(OC(F)(F)F)cc3)ccc21	-18%
O=C(NC1CC1)c1ccccc1OCC1CCCN(CC2=Cc3ccccc3OC2)C1 (stereo not drawn)	-15%
Cc1nn(-c2ccc(F)cc2)c(C)c1[C@@H]1C=C[C@@H](NC(=O)NC(C)C)C1	8.9µM*
O=C(Nc1cccc(C(F)(F)F)c1)N[C@H]1[C@H](O)[C@@H](N2CCC(Cc3ccccc3)CC2)[C@@H]2OC[C@H]1O2	-8%
O=C1CCN(S(=O)(=O)c2ccccc2)CCCN(C(=O)c2cccnc2)CCN1	12%
CCCC(=O)N1[C@@H]2CC[C@H]1CC(NC(=O)c1cnc(C)cn1)C2 (stereo partly drawn)	10%
O=C(CCc1nc2ccccc2s1)N1CCC(c2noc(C3CC3)n2)C1 (stereo not drawn)	i[5.79 µM]
Cn1c(Cn2cnc3c2C(C)(C)OC3(C)C)nnc1C1CC(N)C1 (stereo not drawn)	-1%
COc1ccccc1-c1cc2c(ccn2Cc2ccncc2)c(N2CCOCC2)n1	-3%[44.1 µM]
O=C(Nc1ccccc1)[C@@H]1C[C@@H](c2ccc(F)cc2)N([S+](=O)([O-])c2cccnc2)C1	10%[44.1 µM]
Cc1nc([C@@H]2CN(C(=O)c3ccc4ncccc4c3)C[C@H]2C(N)=O)n[nH]1	12%
COc1ccc(-c2cc(N3CCN(C(=O)Cc4ccccc4Br)CC3)n[nH]2)cc1	-13%
CCC(=O)C1=C(c2ccc(OC)c(OC)c2)N(C(=O)CC)n2c(nnc2-c2ccc(C)cc2)S1	-4%
CC(C)(C)CC(=O)N1C[C@@H](NC(=O)Nc2ccc(F)cc2F)C[C@H]1C(=O)N[C@H](Cc1ccccc1)C(N)=O	i
CN(C)CCC(=O)N1Cc2ccccc2CC2(CCCN(CC3CCOCC3)C2)C1 (stereo not drawn)	-10%
COc1ccc(CN2C(=O)COC[C@H]2C(=O)NCc2cccc(OC)c2OC)cc1	i
CN(C)S(=O)(=O)N1CCC2(CCCN(Cc3ccc(F)c(F)c3)C2=O)C1 (stereo not drawn)	-11%
CC(=O)N(C1CC1)C1CCOC2(CCN(C(=O)Nc3ccc4c(c3)OCCO4)CC2)C1 (stereo not drawn)	i
CCOc1cc(-c2cc(C(=O)O)c3c(-c4ccccc4)[nH]nc3n2)ccc1O	-3%
COc1ccc(C(CC(=O)NCCc2ccc(OC)c(OC)c2)c2c[nH]c3ccccc23)c(OC)c1 (stereo not drawn)	11µM*
Cc1cccc(Nc2nnc(-c3ccc(C)c(S(=O)(=O)N4CCN(C)CC4)c3)c3ccccc23)c1	10µM*
CC1(C(=O)N2CCCC(CCc3ccc(F)c(F)c3)C2)CC1 (stereo not drawn)	i
O=C(NC1CCCc2c1[nH]c1ccc(Cl)cc21)c1ccncc1 (stereo not drawn)	i
Cc1nc(N2CCOCC2)c2c(C(=O)N3CCN(c4ccccc4)CC3)c(C)oc2n1	32%
COc1ccc2c(c1)OCC(CNC(=O)c1cc(-c3ccncc3)n[nH]1)C2 (stereo not drawn)	13µM*
SMILES	Pf Dd2 inh
COc1ccccc1-c1ccc2ncc(Nc3cccc(N[S+](C)(=O)[O-])c3)n2n1	i
COc1ccc(-c2nc3n(n2)CCN(C(=O)c2ccc(Cl)cc2)C3)cc1	-3%
Cc1ccc2c(CNC3CCCC3)c(C(=O)O)n(Cc3ccc(F)cc3)c2c1	-3%
COc1cccc(CNC(=O)Cn2nc3n(c2=O)CCCC3)c1OC	20%
O=C1C2CN(Cc3ccncc3Cl)CCC2OCCN1Cc1ccccc1 (stereo not drawn)	i
COc1cc(CN2CCC(CO)(CN3CCCC3)CC2)ccc1F	7.9µM*
CCN(C1CCOCC1)C1CN(C(=O)c2ccncc2)C1	1%
CC(=O)N1CCc2c(sc3c2c(=O)n(-c2ccc(F)cc2)c(=O)n3Cc2cc(C)ccc2C)C1	-1%
CN(Cc1ccccc1)Cc1cc(C[C@@H]2CC[C@H](O)[C@@H](CN)O2)no1	i
COC[C@H]1CCCN1Cc1nc(C2(O)CCN(C3CCC3)CC2)cs1	-18%[44.1 µM]
COc1ccc(-c2cc3c(cn2)CN(C)CCN3)cn1	-1%[44.1 µM]
Cc1ccc(CC(=O)N2CCC(Cc3nc(C(C)C)no3)CC2)cc1	5%
Cc1cc(C)cc(NC(=O)c2sc3nc(-c4ccccc4)cn3c2C)c1	7%
COc1ccc(-c2nc(C3CC3)nc3c2CN(S(=O)(=O)c2cccc(OC)c2)CC3)cc1	-28%

Screening results as filed in PubChem BioAssay.
